High-throughput results (PubChem)
RE007 growth inh: qHTS Assay for Inhibitors of the HIV-1 protein Vpr. hit rate 0.21% among 360,000. S. pombe RE007 Vpr strain, BacTiter-Glo ATP luminescence, 24 h. Potency, µM (highest dose often 92.2 µM), most hits filed as inhibitors; active means well fitted falling curve with a large enough effect; inconclusive means small, poorly fitted or top-dose-only effect; inactive means no such curve, though single readings can be large or run the other way; further: nearly all actives have a fitted effect of over 50% in size
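Fission yeast strain RE007, carrying one chromosomally integrated HIV-1 vpr copy, was seeded at OD 0.01 in PMG+AL medium with 23 nL pinned compound. After 24 h at 30 °C and 99% humidity, viability was read by BacTiter-Glo luminescence.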
FMDV inh: High Throughput Screening for Foot and Mouth Disease Virus Antivirals; FMDV antiviral cell-based qHTS; Potency, µM (series often up to 57.9 µM), hits mostly inhibitors; hit rate 1.2% among 410,000; AID 1159524, 2015; calls by dose curve; tested in HEK293T cells; further: read-out not given here; nearly all actives have a fitted effect of over 45% in size
LASV entry inh: qHTS for Inhibitors of binding or entry into cells for Lassa Virus. Lassa virus pseudotype entry inhibition, cell reporter. Potency, µM (doses to about 37.9 µM), most hits filed as inhibitors. hit rate 1.2% among 300,000. AID 540256, 2011; calls by dose curve; tested in HEK293 cells; further: nearly all actives have a fitted effect of over 50% in size
Sm TGR block: qHTS Assay for the Inhibitors of Schistosoma Mansoni Peroxiredoxins | Schistosoma mansoni thioredoxin glutathione reductase (TGR), Q962Y6 | purified TGR, DTNB reduction, TNB absorbance 405 nm | Potency, µM (doses to about 114 µM), usual class: inhibitors | hit rate 3% among 360,000; further: nearly all actives have a fitted effect of over 60% in size
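First, TGR (20 nM dispensed) and NADPH were mixed with compound. Second, a 15 min room-temperature incubation followed. Third, further NADPH and then DTNB were added to start the reaction. Finally, TNB absorbance was monitored kinetically.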
Marburg entry inh: qHTS for inhibitors of binding or entry into cells for Marburg Virus; Marburg virus pseudotyped entry inhibition, cell reporter; hit rate 1.8% among 300,000; Potency, µM (titrated, usually from 37.8 µM), actives largely listed as inhibitors; calls by dose curve; tested in HEK293 cells
HCV inh: qHTS Assay for Inhibitors of Hepatitis C Virus (HCV). hit rate 3.4% among 340,000. AID 651820, 2012. Potency, µM (highest dose often 41.8 µM), actives largely listed as inhibitors. Huh7.5.1 HCVcc-Cre infection, luciferase reporter, 44 h
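HCVcc-Cre virus at an moi near 0.5 was added right after compound to cells cultured 4 h from seeding (1,000 cells/well). Luciferase activity was determined 44 h later, 15 min after substrate addition at RT.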
Each line names hits and unclear results; the compound was inactive in the other large screens; ! = repeats disagree. This is a sample that favours compounds with a hit; in the whole collection about 7.2% have one here. Unless noted, the call rests on the fitted dose curve; in most records, active means well fitted curve in the direction sought with a large enough effect; inconclusive means small, poorly fitted or top-dose-only effect, or another doubt; inactive means no such curve, though single readings can be large; an effect the other way counts as inactive or inconclusive.

S=C(NCCCN1CCOCC1)NN=C1c2ccccc2-c2ccccc21	FMDV inh inconclusive (no result: LASV entry inh, Sm TGR block, Marburg entry inh, HCV inh)
O=C(/C=C/c1ccccc1Cl)NCc1cccs1	LASV entry inh 18µM, HCV inh inconclusive
N#Cc1cc(-c2ccccc2)[nH]c1-c1nccc2ccccc12	FMDV inh 28µM, HCV inh inconclusive (no result: RE007 growth inh, LASV entry inh, Marburg entry inh)
CCOC(=O)C1CCCN(S(=O)(=O)c2cc(-c3cc(C)no3)ccc2C)C1 (configuration not stated)	FMDV inh inconclusive (no result: RE007 growth inh, Marburg entry inh, HCV inh)
CC(=O)c1ccc(NC(=O)CCC(=O)N2CC(C)Oc3ccc(C)cc32)cc1 (configuration not stated)	LASV entry inh inconclusive, HCV inh 10µM
COc1ccc(N/C(N)=N/c2nc(C)cc(C)n2)cc1	none (no result: LASV entry inh, Sm TGR block, Marburg entry inh, HCV inh)
CN(C)C1=NC[C@H](Cc2ccccc2)N1CCCC1CCCCC1	FMDV inh inconclusive, HCV inh 3.98µM (no result: LASV entry inh, Marburg entry inh)
COc1ccc(Nc2nc(N3CCCCC3)c3ccccc3n2)cc1	FMDV inh 25µM, LASV entry inh inconclusive, Marburg entry inh inconclusive, HCV inh inconclusive
CCCc1nc2c(=O)n(C)c(=O)nc-2n(C)n1	FMDV inh 2.5µM, LASV entry inh 1µM, Sm TGR block inconclusive, Marburg entry inh inconclusive, HCV inh 2.5µM
CSCCC(NS(=O)(=O)c1ccc2c(c1)oc(=O)n2C)C(=O)Nc1ccc(F)c(Cl)c1 (configuration not stated)	none (no result: RE007 growth inh, Marburg entry inh, HCV inh)
Cc1nc2c(o1)C(=O)c1ccccc1C2=Nc1ccccc1	RE007 growth inh 7.1µM, FMDV inh 18µM, LASV entry inh 11µM, Marburg entry inh inconclusive, HCV inh 2.8µM (no result: Sm TGR block)
Cc1sc(N)nc1-c1ccc2c(c1)OCCO2	none (no result: LASV entry inh, Marburg entry inh)
CC(=O)c1ccc(NC(=O)Nc2ccccc2)cc1	LASV entry inh 8.2µM, Marburg entry inh inconclusive (no result: FMDV inh)
Cc1ccc(C)c(NC(=S)NC(NC(=O)N(C)C)C(Cl)(Cl)Cl)c1 (configuration not stated)	Sm TGR block inconclusive (no result: FMDV inh)
O=C1c2ccccc2-c2nccnc21	none
COCCCNC(=S)N1CCC(C(=O)c2ccc(Cl)cc2)CC1	FMDV inh inconclusive, LASV entry inh inconclusive, Marburg entry inh inconclusive, HCV inh 3.98µM
CCNc1ncc2nc(-c3ccc(OC)cc3)c(=O)n(CCC#N)c2n1	none (no result: RE007 growth inh, LASV entry inh, Sm TGR block, Marburg entry inh, HCV inh)
CNc1nc(Cl)nc2ncn(C)c12	none (no result: Sm TGR block)
COc1ccc(CNc2ncncc2-c2c(C)noc2C)c(OC)c1	none (no result: RE007 growth inh, LASV entry inh, Sm TGR block, Marburg entry inh, HCV inh)
CCOCCCNC(=S)Nc1ccc2nc3n(c(=O)c2c1)CCCCC3	Sm TGR block inconclusive, Marburg entry inh inconclusive
O=S(=O)(c1ccc(OC(F)(F)F)cc1)N1CCC(O)(c2cccc(C(F)(F)F)c2)CC1	HCV inh 8.9µM (no result: LASV entry inh, Marburg entry inh)
Cc1ccc(-c2nc3ccc(Cl)cn3c2Nc2ccc3c(c2)OCCO3)s1	Marburg entry inh inconclusive (no result: RE007 growth inh, HCV inh)
O=c1[nH]c(=O)n(CCC2=CCCCC2)c(O)c1/C=N/Nc1ccccc1	FMDV inh inconclusive, LASV entry inh inconclusive, Sm TGR block inconclusive
COC(=O)c1sc(N)c(C(=O)OC)c1Cn1ncc(Cl)c(Cl)c1=O	FMDV inh inconclusive, LASV entry inh inconclusive, Sm TGR block 0.32µM, Marburg entry inh inconclusive, HCV inh 11µM
O=C(O)Cc1ccc(NC(=S)Nc2ccc(Br)cc2Cl)cc1	Sm TGR block 22µM (no result: LASV entry inh, Marburg entry inh)
Cc1ccc(S(=O)(=O)N2CCOCC2)cc1NC(=O)COc1cccc(-n2cnnn2)c1	none
CC(=O)c1c(C)n(-c2ccc(Cl)cc2)c2ccc(OC(=O)COc3ccccc3)cc12	none (no result: RE007 growth inh, Marburg entry inh, HCV inh)
C=CCOc1c(Cl)cc(CNCCCN2CCOCC2)cc1OC	Marburg entry inh 10µM, HCV inh inconclusive
O=C(Cc1csc(NC(=O)Nc2cccc(Cl)c2)n1)NC1CCCC1	FMDV inh inconclusive, Marburg entry inh 13µM, HCV inh inconclusive
CCSc1nc2sc3c(c2c2[n+]1CC(CBr)O2)CCCC3 (configuration not stated)	Sm TGR block 45µM, Marburg entry inh inconclusive, HCV inh inconclusive
Cc1nnc(N2CCN(c3ccc(Cl)cc3)CC2)c2c1nnn2Cc1ccc(F)cc1	FMDV inh inconclusive (no result: RE007 growth inh, HCV inh)
c1ccc(CNc2ncnc3scc(-c4cccs4)c23)nc1	FMDV inh 16µM, HCV inh inconclusive (no result: LASV entry inh, Marburg entry inh)
OC(CCCN1CCCCC1)(c1ccccc1)c1ccc(C(F)(F)F)cc1 (configuration not stated)	Marburg entry inh inconclusive, HCV inh 11µM (no result: Sm TGR block)
Nc1ncnc2nc(SCc3ccc(Cl)cc3Cl)[nH]c12	none
Cc1ccc(C(=O)OCC(=O)N2c3ccccc3NC(=O)C2(C)C)cc1S(=O)(=O)N1CCCCC1	Marburg entry inh inconclusive, HCV inh inconclusive (no result: Sm TGR block)
COc1ccc(C(CCN2CCOCC2)c2c(OC)cc(OC)c3ccc(=O)oc23)cc1 (configuration not stated)	HCV inh 2.8µM (no result: LASV entry inh, Sm TGR block, Marburg entry inh)
c1ccc2sc(N3CCN(Cc4nnnn4CC4CCCO4)CC3)nc2c1 (configuration not stated)	FMDV inh inconclusive, LASV entry inh inconclusive
Cn1ncnc2c(=O)n(C)c(=O)nc1-2	FMDV inh 1.6µM, HCV inh 0.5µM (no result: LASV entry inh, Marburg entry inh)
O=C(Nc1cccc(C(F)(F)F)c1)c1cccn(Cc2ccc3c(c2)OC(F)(F)O3)c1=O	Marburg entry inh inconclusive
CC(=O)Nc1nc2c(ccc3ccccc32)s1	HCV inh inconclusive (no result: LASV entry inh, Marburg entry inh)
N#Cc1cnn(-c2nc(SCc3ccccc3)nc3sc4c(c23)CCCC4)c1N	none
CN1CCN(C(=O)Nc2ccccc2)CC1	none (no result: Sm TGR block)
O=C1OCCC1Sc1nnc(-c2ccc(Cl)cc2Cl)o1 (configuration not stated)	FMDV inh inconclusive, LASV entry inh inconclusive, Marburg entry inh 5µM
CN(C1CCCCC1)S(=O)(=O)c1ccc2c(c1)c(=O)c(C(=O)NCc1ccc(F)cc1)cn2C	Sm TGR block inconclusive (no result: RE007 growth inh, HCV inh)
OC(CCN1CCCC1)(c1ccccc1)C1CCCCC1 (configuration not stated)	LASV entry inh inconclusive, Marburg entry inh inconclusive
O=C(CCC(=O)N1CCN(c2ccc(O)cc2)CC1)c1cccs1	Sm TGR block 56.2µM (no result: LASV entry inh, Marburg entry inh)
COC(=O)N1C(=O)[C@](c2ccccc2)(C2CCCCC2)N1C(=O)OC	Sm TGR block 5µM (no result: LASV entry inh, Marburg entry inh)
CCCCCCSc1cc(-c2nc3cnccn3c2NCc2ccccc2)ccc1OC	none (no result: LASV entry inh, Marburg entry inh)
COc1ccccc1C(C[N+](=O)[O-])c1c(N)n(C)c(=O)n(C)c1=O (configuration not stated)	RE007 growth inh 35µM, FMDV inh 32µM, HCV inh 11µM (no result: LASV entry inh, Marburg entry inh)
CC1CCN(c2nc(/C=C/c3ccccc3)nc3ccccc23)CC1	RE007 growth inh inconclusive, LASV entry inh inconclusive, Marburg entry inh inconclusive, HCV inh inconclusive
COc1ccc2cc3cc(C(=O)NC4CC4)sc3nc2c1	FMDV inh 16µM (no result: LASV entry inh, Marburg entry inh)
